Results on five compounds are retold here after PubChem BioAssay AID2061323 (National Center for Advancing Translational Sciences (NCATS), 2025).

Records with an inconclusive call do not appear. Active and inactive are the calls of the source. Calls follow the shape of the dose curve; as a rule, active = well fitted inhibition curve with a large enough effect; inconclusive = small, poorly fitted or top-dose-only effect; inactive = flat fitted curve, though single readings scatter.

This experiment is described as follows: Identification of antibody-drug conjugate (ADC) payloads which are substrates of ATP-binding cassette drug efflux transporters: ABCG2-HEK293-R5 cell line. The conditions noted are these: ABCG2-HEK293-R5 viability, CellTiter-Glo ATP luminescence, 48 h. The text has this: Antibody-drug conjugates (ADCs) feature an antibody recognizing a specific protein joined to a potent toxic payload. Numerous antibody-drug conjugates have received FDA approval; however, clinical resistance arises. Resistance mechanisms include decreased expression or mutation of the antibody target, impaired payload release, or increased expression of ATP-binding cassette (ABC) efflux transporters associated with multidrug resistance. We therefore sought to characterize the interaction of ABC multidrug transporters with ADC payloads. We performed a high-throughput screen with 27 common ADC payloads using cells lines expressing ABC transporters P-glycoprotein (P-gp, encoded by ABCB1) or ABCG2 (encoded by ABCG2). Confirmatory assays were also performed using cells transfected to express P-gp, ABCG2, or MRP1 (encoded by ABCC1). Several commonly used ADC payloads were substrates of P-gp, including calicheamicin gamma1, monomethyl auristatin E, DM1, and DM4. All the pyrrolobenzodiazepines tested - SJG136, SGD-1882, SG2057, and SG3199 - were substrates of P-gp, ABCG2, and MRP1. […] These findings highlight the risk of transporter-mediated resistance with certain ADC payloads and underscore the importance of selecting payloads that evade ABC transporter recognition in future ADC development.
HEK-293 cells were transfected with empty vector (pcDNA) or vector containing the human ABCB1 (MDR-19), ABCG2 (R-5), or ABCC1 gene (MRP1) and were maintained in EMEM with 2 mg/mL G418 added to maintain transporter expression. The HeLa derivative KB-3-1 and the P-gp overexpressing KB-8-5-11 subline were maintained in DMEM; KB-8-5-11 additionally received 100 ng/mL colchicine. H460 parental cells were obtained from the Division of Cancer Treatment and Diagnosis Tumor Repository, National Cancer Institute at Frederick, MD and were cultured in RPMI. The ABCG2 expressing subline H460 MX20 was generated by selecting H460 cells in 20 nM mitoxantrone. Media in all cases was supplemented with 10% FBS and 1% penicillin-streptomycin. We explored 27 common ADC payloads, in two orthogonal, paired cell line sets-a drug selected and transfected set for each transporter--to identify substrates of the ABC transporters P-gp and ABCG2. Compounds were sourced from Levena Biopharma (San Diego, CA), Selleck Chem (Houston, TX), ChemieTek (Indianapolis, IN), or Microsource Discovery Systems (Gaylordsville, CT). Screening was performed as previously described. Briefly, cells were plated at a density of 500 cells/well in 1536 well plates with compounds added using a 1536-head pin tool (Kalypsys, San Diego CA). Cells were incubated with cytotoxic drugs and processed with CellTiter Glo reagent (Promega, Madison, WI) to determine viability after 48 hours. P-gp substrates were identified by comparing compound activity between paired sets of low-expressing (sensitive) and over-expressing (resistant) cell lines.
Turning to `COC(=O)c1cc2c3c(cc(O)c2[nH]1)N(C(=O)c1cc2cc(OC)c(OC)c(OC)c2[nH]1)CC3CCl` (stereo not given), the Potency is 4.2 nM (active). For the compound `CCN[C@H]1CO[C@@H](O[C@H]2[C@H](O[C@H]3C#C/C=C\C#C[C@]4(O)CC(=O)C(NC(=O)OC)=C3/C4=C\CSSSC)O[C@H](C)[C@@H](NO[C@H]3C[C@H](O)[C@H](SC(=O)c4c(C)c(I)c(O[C@@H]5O[C@@H](C)[C@H](O)[C@@H](OC)[C@H]5O)c(OC)c4OC)[C@@H](C)O3)[C@@H]2O)C[C@@H]1OC`, the Potency is 3.8 nM (active). Regarding `CC(C)(C)OC(=O)Nc1ccc2[nH]c(C(=O)N3C[C@@H](CCl)c4c3cc(O)c3ccccc43)cc2c1`, the Potency is 33.6 nM (active). With `CCN(C(C)=O)[C@H]1CO[C@@H](O[C@H]2[C@H](O[C@H]3C#C/C=C\C#C[C@]4(O)CC(=O)C(NC(=O)OC)=C3/C4=C\CSSSC)O[C@H](C)[C@@H](NO[C@H]3C[C@H](O)[C@H](SC(=O)c4c(C)c(I)c(O[C@@H]5O[C@@H](C)[C@H](O)[C@@H](OC)[C@H]5O)c(OC)c4OC)[C@@H](C)O3)[C@@H]2O)C[C@@H]1OC` the figure was 67.1 nM (active). With `CN(C)CCOc1ccc2[nH]c(C(=O)N3C[C@@H](CCl)c4c3cc(O)c3ccccc43)cc2c1` the figure was 1.7 nM (active).
